# Data published in PubChem BioAssay (NCI).
# About 83,000 compounds went through this panel and 20% of them were active in at least one assay; those are over-represented in the sample as a whole.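 Assay: single dose, 48 h. Readout: percent growth (0 = no net growth; negative = cell death). Active: <10.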 Values without a mark were called inactive. Active and inactive are the calls of the source.
# Legend:
# Test in all cases: NCI-60 one-dose screen, 48 h (100 = growth as untreated, 0 = no growth, -100 = all killed)
# Settings in all cases: 10 µM unless noted
# SR leukemia = tested on: SR leukemia
# RPMI-8226 leukemia = tested on: RPMI-8226 leukemia
# OVCAR-8 ovarian = tested on: OVCAR-8 ovarian
# OVCAR-5 ovarian = tested on: OVCAR-5 ovarian
# OVCAR-4 ovarian = tested on: OVCAR-4 ovarian
# SK-OV-3 ovarian = tested on: SK-OV-3 ovarian
# IGROV1 ovarian = tested on: IGROV1 ovarian
# OVCAR-3 ovarian = tested on: OVCAR-3 ovarian
# HS 578T breast = tested on: HS 578T breast
# NCI/ADR-RES ovarian = tested on: NCI/ADR-RES ovarian
Compound,growth (SR leukemia),growth (RPMI-8226 leukemia),growth (OVCAR-8 ovarian),growth (OVCAR-5 ovarian),growth (OVCAR-4 ovarian),growth (SK-OV-3 ovarian),growth (IGROV1 ovarian),growth (OVCAR-3 ovarian),growth (HS 578T breast),growth (NCI/ADR-RES ovarian)
COc1ccc(-c2n[nH]nc2-c2cc3ccccc3s2)cc1O,18.6%,21.1%,27.7%,38.2%,52.4%,15.5%,49%,16.1%,18.3%,13.5%
Cc1cc(N(CCCNc2ccnc3cc(Cl)ccc23)Cc2ccco2)nc(N2CCN(C)CC2)n1,-16.7% (active),3.87% (active),55.4%,73.9%,57%,98%,38.5%,56.6%,67.6%,59.8%
O=C1CCC/C=C\C[C@H]2C=C(Cl)C(=O)/C2=C/C[C@H](CCCCC(F)(F)F)OC(=O)CCC/C=C\C[C@H]2C=C(Cl)C(=O)/C2=C/C[C@H](CCCCC(F)(F)F)O1,-14.6% [7.5 µM] (active),-14.9% [7.5 µM] (active),-4.7% [7.5 µM] (active),-33.6% [7.5 µM] (active),19.7% [7.5 µM],-2.87% [7.5 µM] (active),-48.2% [7.5 µM] (active),-81.3% [7.5 µM] (active),21.8% [7.5 µM],12.5% [7.5 µM]
COc1ccc2c(c1)C(Br)=C(CCO)C2c1ccccc1 (stereo not given),112%,40.7%,86.1%,78%,87.3%,78.1%,83.5%,26%,35.7%,65.1%
CC1(C)CC[C@]2(C(=O)Nc3ccccn3)CC[C@]3(C)C(=CC[C@@H]4[C@@]5(C)C/C(=C/c6ccncc6)C(=O)C(C)(C)[C@@H]5CC[C@]43C)[C@@H]2C1,8.26% (active),-0.291% (active),41.5%,75.5%,17.1%,71.8%,50.6%,12.6%,56.7%,51.3%
COc1cnc2c(c1)C(=O)c1c-2n(CCCN2CCN(CCO)CC2)c(=O)c2cc([N+](=O)[O-])ccc12,-12.5% (active),44.6%,52.5%,132%,79.4%,54.8%,74.2%,84.4%,84.9%,111%
Cc1ccc(N(CC(=O)Nc2ccc(S(=O)(=O)NC3CCN(C)CC3)cc2)S(=O)(=O)c2ccc(Cl)cc2)cc1,5.99% (active),65.6%,96.2%,91.6%,87.8%,105%,85.7%,72.5%,69.5%,98.6%
CCc1nnc(NC(=O)c2ccoc2COc2ccccc2)s1,26.4%,30.8%,63.8%,84.7%,92.2%,75.9%,53.4%,33.8%,62%,12%
COc1cccc(-c2nn(-c3ccccc3)cc2-c2ccnc(NCCCNS(=O)(=O)c3cccc(F)c3)c2)c1,-7.52% (active),14.3%,12.1%,61.3%,34%,40.9%,29.6%,46.5%,32%,12.7%
O=c1[nH]c2c3ccncc3cc(-c3cccc(Cl)c3)c2c2cnccc12,14.3%,27.1%,40.2%,67.9%,-8.25% (active),51.9%,70.9%,-22.8% (active),5.48% (active),50.3%
Cn1cc(-c2csc(-c3cn(CCCN4CCCCC4)c4ccc(Br)cc34)n2)c2cccnc21,-48.9% (active),-35.3% (active),-16.4% (active),30.8%,32.3%,75.2%,-20.1% (active),-75.6% (active),60.8%,19.9%
COc1ccc(/C=C(\C#N)c2cc3ccccc3n2S(C)(=O)=O)cc1,53.1%,79.1%,95.9%,99.3%,93.4%,112%,74%,94.8%,95.6%,60.1%
O=C(N/N=C/c1ccccc1SSc1ccccc1/C=N/NC(=O)c1ccccc1)c1ccccc1,18.9%,31.1%,24.9%,85.2%,38.5%,43%,30.6%,31.1%,75.4%,9.77% (active)
CC(=O)O[C@H]1CC[C@]2(C)[C@H]3C(=O)C=C4[C@@H]5C[C@](C)(C(=O)N6CCCNCC6)CC[C@]5(C)CC[C@@]4(C)[C@]3(C)CC[C@H]2C1(C)C,-17.3% (active),-32.3% (active),-24.6% (active),8.24% (active),-5.14% (active),70.6%,-80.5% (active),-86.4% (active),96.2%,-41.6% (active)
CCN1CCN(C(=O)[C@]23CCC(C)(C)C[C@@H]2C2=CC[C@@H]4[C@@]5(C)C/C(=C/c6cccnc6)C(=O)C(C)(C)[C@@H]5CC[C@@]4(C)[C@]2(C)CC3)CC1,4.78% (active),5.88% (active),27.1%,83.8%,7.28% (active),56%,51.6%,28.6%,54.6%,8.32% (active)
COc1ccc(/C=C(\C#N)c2cc3ccccc3n2C(C)=O)cc1,47.3%,83.2%,103%,104%,96.5%,107%,89.8%,92.8%,87.4%,55.6%
CC(=O)c1c(C)[nH]c(-c2nc3ccc(N4CCN(C)CC4)cc3[nH]2)c1-c1ccc(OCC2CCOCC2)cc1,28.1%,-2.05% (active),38%,43.8%,35.7%,13.5%,16.2%,30.7%,19.5%,31.7%
CCCCC[C@H]1C/C=C2/C(=O)C(Cl)=C[C@@H]2C/C=C\CCCC(=O)O[C@@H](CCCCC)C/C=C2/C(=O)C(Cl)=C[C@@H]2C/C=C\CCCC(=O)O1,-7.23% (active),-13.6% (active),-13.9% (active),-44.4% (active),16%,-21.4% (active),-44.4% (active),-82.7% (active),32.4%,19.8%
Fc1ccc(Nc2ccc3c(OCCCN4CCOCC4)cccc3n2)cc1F,28%,41.3%,117%,67.8%,79%,96.9%,82.4%,85.8%,67.5%,76.9%
Cc1ccc(-c2nc([P+](c3ccccc3)(c3ccccc3)c3ccccc3)c(N3C[C@H]4C[C@H](C3)c3cccc(=O)n3C4)o2)cc1,87.9%,11.5%,86.6%,105%,77.3%,123%,46.4%,54%,94.4%,94.9%
Nc1ccccc1NC(=O)c1ccc(CN2CCC/C(=C\c3ccccn3)C2=O)cc1,14.1%,11.8%,26.4%,20.9%,47.6%,48.2%,21.2%,27.6%,36.2%,28.7%
CC(C)(C)c1nc(-c2ccc(O)c(O)c2)cs1,26.9%,39.2%,60.9%,91%,76.2%,90.6%,43.8%,61.2%,85.9%,35.5%
CCN1CCN(C(=O)[C@]23CC[C@@H](C)[C@H](C)[C@H]2C2=CC[C@@H]4[C@@]5(C)C/C(=C/c6cccc(OC)c6OC)C(=O)C(C)(C)[C@@H]5CC[C@@]4(C)[C@]2(C)CC3)CC1,5.2% (active),15.4%,50.3%,67.8%,24.5%,68.6%,60.7%,31.2%,67.6%,35.3%
COc1cc2nc(Cl)nc(Nc3cccc(C(=O)/C=C/c4ccc(F)cc4)c3)c2cc1OC,12.2%,-18.1% (active),67.3%,68.2%,64.9%,106%,51%,43.4%,101%,51.6%
N#CC1=C(N)Oc2ccc3ccccc3c2C1c1ccccc1Cl (stereo not given),26.1%,32.9%,61.8%,77.2%,78.9%,55.9%,34.1%,31.2%,40.4%,9.51% (active)
